Jurkat NFkB inh: inhibitors of induced NF-kB luciferase reporter, primary screen, TCR NF-kB activation inhibitor project, cell-based, luminescence, uHTS. inhibition, % at 4 µM. 330,000 tested, 0.53% active. Jurkat, PMA/ionomycin-induced NF-kB luciferase reporter; in the data active = inhibition above about 50%
aSyn 5UTR inh: MLPCN primary screen, SNCA 5' untranslated region | alpha-synuclein 5'UTR reporter, inhibitor activity | inhibition, % (tested at 7.5 µM) | 300,000 tested, 0.82% active | AID 1813, 2009; in the data active = inhibition above about 60%;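 note: H4 neuroglioblastoma cells stably carrying SNCA 5'UTR luciferase fusion; 0% = DMSO wells and 100% = positive control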
TMEM16A act: TMEM16A chloride channel activators or potentiators, primary screen, cell-based, HTS | Anoctamin-1 (Mus musculus), Q8BHY3 | AID 623877, 2012 | HEK293 TMEM16A/YFP-H148Q/I152L, iodide quench fluorescence; active compounds read low | B-score at 10 µM | 340,000 tested, 0.3% active;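 active = fluorescence-ratio B-score plate-corrected deviation score at least 3 library SD below zero, with starting fluorescence score within 5 deviations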;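 note: channel opened by trigger with iodide after compound preincubation; score built on the fluorescence ratio of max minus min over baseline; more negative score means more quench and so TMEM16A activation or potentiation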
KLF5 inh: KLF5 expression inhibitors, primary screen, DLD-1 cells, luminescence | DLD-1 KLF5 promoter-luciferase reporter | inhibition, % at 5 µM | 290,000 tested, 0.23% active;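 active = inhibition above a per-plate limit of that plate's mean compound inhibition plus 3 SD, cut at about 60% in these data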;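 note: 0% = DMSO wells and 100% = LY294002 at 200 µM; higher means less KLF5 promoter-driven luciferase light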
ANO1 block: TMEM16A chloride channel inhibitors, primary screen, cell-based, HTS | Anoctamin-1 (Mus musculus), Q8BHY3 | 310,000 tested, 1.2% active | normalized B-score (activity score, 25-100; higher = stronger inhibition) at 10 µM | HEK293 TMEM16A/YFP iodide influx fluorescence, ionomycin;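 active = ratio plate-corrected score three or more library SD toward inhibition, starting fluorescence score within five deviations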;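 note: score derived from kinetic fluorescence span divided by baseline fluorescence per well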
697 NFkB inh: inhibitors of PMA/ionomycin-induced NF-kB reporter, 697 cells, primary screen, B-cell NF-kB inhibitor project, cell-based, luminescence, uHTS; 697 B-cell NF-kB luciferase reporter, 16 h; inhibition, % at 4 µM; 330,000 tested, 0.33% active; in the data active = inhibition above about 35%
TMEM16A reconf: TMEM16A chloride channel inhibitors, confirmation, cell-based, re-confirmation; 2,300 tested, 39% active; inhibition, % at 10 µM; shares compounds with ANO1 block; HEK293 TMEM16A/YFP-H148Q, iodide quench fluorescence; ionomycin added to raise cell calcium;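 active = mean duplicate percent inhibition, scaled so buffer wells are 0 and the reference blocker 100, over three buffer SD above buffer mean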
TMEM16A Ca cntr: calcium mobilization in TMEM16A/YFP HEK293 cells, confirmation, counter-screen for TMEM16A inhibitor project | 2,300 tested, 2% active | shares compounds with ANO1 block | Fluo4 calcium mobilization | calcium response (% of ionomycin), % at 10 µM;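 active = duplicate-averaged calcium signal over 20% of the ionomycin maximum, relative to buffer baseline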;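 note: each well's signal is peak minus trough fluorescence divided by its pre-addition baseline; 0% = buffer wells and 100% = ionomycin wells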
YFP-HEK293 quench: iodide YFP quench changes in parental YFP-HEK293, counter-screen for TMEM16A inhibitor project, cell-based. ionomycin. YFP ratio F(max-min)/F0 at 10 µM. shares compounds with ANO1 block. 2,300 tested, under 10 active;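 active = yellow fluorescent protein signal ratio exceeding the buffer control mean by over 5 SD of those controls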;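 note: ratio is mean of duplicate wells from kinetic YFP trace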
ClC-1 rat inh: ClC-1 chloride channel inhibition, selectivity assay for TMEM16A inhibitor project, cell-based, voltage-dependent ClC-1; ratio percent, % at 10 µM; 2,300 tested, under 10 active; AID 652236, 2013; shares compounds with ANO1 block; CHO ClC-1-YFP, iodide influx fluorescence quench; iodide control reads 0, buffer control 100;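 active = duplicate-mean ratio percent above the mean of iodide-only control wells, which defines zero, plus 5 of their SD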;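 note: higher percent means stronger block of ClC-1 iodide influx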
The depositor's hits bear a star; i = inactive; nt = not tested or not shown. This is a sample that favours compounds with a hit; in the whole collection about 2.5% have one here.

SMILES	Jurkat NFkB inh	aSyn 5UTR inh	TMEM16A act	KLF5 inh	ANO1 block	697 NFkB inh	TMEM16A reconf	TMEM16A Ca cntr	YFP-HEK293 quench	ClC-1 rat inh
O=C(Nc1ccsc1C(=O)O)c1cccc(C(F)(F)F)c1	-19	-38	i	-85	i	-64	nt	nt	nt	nt
COc1ccc(COC(=O)CCc2cc(OC)c(OC)c(OC)c2)cc1F	nt	nt	i	nt	nt	nt	nt	nt	nt	nt
CC(C)c1ccccc1OCC(=O)NCC(c1cccs1)N1CCOCC1 (configuration not stated)	25	3	i	-65	100*	2	34%*	i	-1.3	-3
COc1ccc(S(=O)(=O)/N=C2/C=CC(=O)C(C)=C2C)cc1	-12	-29	i	-21	i	-55	nt	nt	nt	nt
CCOc1ccc(NC(=O)c2c(NC(=O)CNCCN3CCOCC3)sc3c2CCC3)cc1	-3	-38	i	-10	i	-19	nt	nt	nt	nt
Fc1ccccc1N1CCN(c2nc3ccccc3n3nnnc23)CC1	-12	-27	i	0	i	-20	i	i	-0.89	-6
COc1ccc(CNCC(O)COc2ccc(C(C)(C)c3ccccc3)cc2)cc1 (configuration not stated)	-2	10	i	-11	25*	-12	26%*	i	-1.3	-14
Cc1ccc(-n2nc3c(=O)n(CCCC(=O)NCc4cccc(Cl)c4)nc(C)c3c2C)cc1	26	45	i	-10	i	15	nt	nt	nt	nt
COC(=O)c1ccc(-n2c(C)cc(C(=O)CSc3ccc(NC(C)=O)cc3)c2C)cc1	10	2	i	-3	25*	2	24%*	i	-1.1	-4
Cc1nc2ccccc2c2oc(C(=O)NCc3ccccn3)cc12	9	14	i	-10	25*	16	i	i	-0.86	-1
CC(OC(=O)Cc1ccccc1[N+](=O)[O-])C(=O)NC(=O)NC1CCCCC1 (configuration not stated)	-4	5	i	nt	i	6	nt	nt	nt	nt
CC(C)Cc1csc(NC(=O)c2ccc(Cl)cc2)c1C(=O)O	-5	-46	i	-33	25*	-33	39%*	i	-0.81	-5
CN(c1ccccc1)S(=O)(=O)c1cccc(NC(=O)C2=NNC(=O)CC2)c1	9	nt	i	nt	nt	-14	nt	nt	nt	nt
c1ccc(CSc2ccc(-c3cccs3)nn2)cc1	-126	-108	i	-95	i	-124	nt	nt	nt	nt
O=C(Nc1ccc(Br)cc1)c1cccc(S(=O)(=O)Nc2cnc3ccccc3c2)c1	4	-17	i	9	100*	-13	45%*	i	-1	-30
CC(Oc1ccc(C(=O)c2ccccc2)cc1)C(=O)Nc1ccc(S(N)(=O)=O)cc1 (configuration not stated)	10	-12	i	-18	100*	-1	54%*	i	-0.7	-6
COc1ccc(C(=O)Nc2ccc(S(=O)(=O)N3CCc4ccccc43)cc2)cc1	30	-51	i	-4	100*	-44	34%*	i	-1.1	-10
FC(F)(F)c1cccc(N2CCN(C3CC4CCC3C4)CC2)c1 (configuration not stated)	2	-4	i	-18	i	-10	nt	nt	nt	nt
COc1ccccc1N/C(N)=N/c1nc(C)cc(C)n1	-9	-1	i	-6	i	5	nt	nt	nt	nt
O=C(Nn1nnnc1Nc1ccccc1)C12CC3CC(CC(C3)C1)C2	7	19	i	3	25*	11	i	i	-0.8	-6
CCOC(=O)CN(c1ccccc1C)S(=O)(=O)c1ccc(Cl)cc1	2	-16	i	1	i	-6	nt	nt	nt	nt
O=C(NCc1cccnc1)c1ccc(COc2ccc3c(c2)CCC3)o1	39	15	i	-46	i	-110	nt	nt	nt	nt
O=C(CCCOc1ccc(Cl)cc1Cl)NCCc1ccccn1	34	-59	i	-27	i	14	nt	nt	nt	nt
CCOc1ccccc1N1CCN(C(=O)C2CSC3(C)CCC(=O)N23)CC1 (configuration not stated)	-7	nt	i	nt	nt	-5	nt	nt	nt	nt
CC(=O)Nc1ccc2c(c1)nc1n2CCSC1	0	-3	i	-26	i	6	nt	nt	nt	nt
SMILES	Jurkat NFkB inh	aSyn 5UTR inh	TMEM16A act	KLF5 inh	ANO1 block	697 NFkB inh	TMEM16A reconf	TMEM16A Ca cntr	YFP-HEK293 quench	ClC-1 rat inh
O=C(CCN1CCOCC1)Nc1ccccc1	6	1	i	4	100*	26	i	i	-1	-1
O=C(c1cnn(C(=O)c2ccco2)c1)c1cc(F)ccc1O	1	nt	i	nt	nt	-3	nt	nt	nt	nt
CCn1c(CSc2nc3ccccc3s2)nc2ccccc21	-2	-27	i	-31	100*	-4	43%*	i	-0.86	-8
Fc1ccc(NC(=S)Nc2ccc(Cl)cc2Cl)cc1	7	-28	nt	-7	100*	-13	20%*	i	-1.1	-10
CC(C)(C)c1cc(N2CCOCC2)n2ncc(-c3ccc(Cl)cc3)c2n1	-16	-15	i	-9	i	-11	nt	nt	nt	nt
CC(C)C(=O)c1cc2c(cc1NC(=O)c1ccccc1)OCCO2	-4	23	i	-11	100*	-12	i	i	-1.3	-12
CCCCN(Cc1ccccc1)S(=O)(=O)c1cc(Br)cc2c1N(C(C)=O)C(C)C2 (configuration not stated)	4	39	i	-14	25*	-17	i	i	-0.98	-12
Cc1cc(C)c(S(=O)(=O)Nc2ccccc2-c2ccccc2)c(C)c1	23	-1	i	-2	25*	-16	i	i	-1.3	-4

Source: PubChem BioAssay
